Results: PubChem BioAssay (EPA / NIEHS)
Several values for one entry are separate records, joined by “and”; a condition that tells them apart may be missing. Identical values can stand only once. Inconclusive results are not listed. Activity calls are given as the source filed them. How the source made its calls, unless noted: active means hit-call score of the fitted dose curve at least 0.9, where 1 is the maximum; inactive means score below 0.9.

Legend:
[1] = molecular target: human Retinoid X Receptor beta (RXRb), RXRB (gene 6257) (UniProt P28702); assay: ATG_RXRb_TRANS: Attagene TRANS-FACTORIAL HepG2 Assay for human Retinoid X Receptor beta (RXRb) (AID 2283013; active means hit-call score of the fitted dose curve at least 0.9, where 1 is the maximum)
Sequence of human Retinoid X Receptor beta (RXRb), RXRB (gene 6257) (P28702 whole entry, looked up, the tested form may be a part): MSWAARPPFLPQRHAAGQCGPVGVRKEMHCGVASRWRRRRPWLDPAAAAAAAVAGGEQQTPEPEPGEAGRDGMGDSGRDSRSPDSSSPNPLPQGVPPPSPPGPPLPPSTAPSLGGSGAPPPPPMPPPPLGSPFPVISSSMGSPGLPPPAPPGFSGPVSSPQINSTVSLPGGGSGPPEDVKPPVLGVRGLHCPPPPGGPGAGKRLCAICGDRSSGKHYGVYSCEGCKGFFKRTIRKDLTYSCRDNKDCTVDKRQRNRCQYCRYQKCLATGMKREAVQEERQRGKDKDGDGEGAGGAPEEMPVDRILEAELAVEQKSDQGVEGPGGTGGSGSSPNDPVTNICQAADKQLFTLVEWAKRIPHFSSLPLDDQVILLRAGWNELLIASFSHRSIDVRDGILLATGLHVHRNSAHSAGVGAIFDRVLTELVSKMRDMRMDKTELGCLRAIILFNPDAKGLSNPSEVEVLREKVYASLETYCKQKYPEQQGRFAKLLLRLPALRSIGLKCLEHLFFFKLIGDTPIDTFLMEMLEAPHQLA
How it was run: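 HepG2 cells transiently transfected with multiplexed reporter units driven by GAL4-UAS and exogenous chimeric NR-Gal4 proteins; treated 24 h. Reporter mRNA measured by RT-PCR, 6-FAM labelling and capillary electrophoresis; gain-of-signal fitted versus DMSO baseline.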

[2] = molecular target: human Thyroid Receptor alpha (THRa1), THRA (gene 7067) (UniProt P10827); assay: ATG_THRa1_TRANS: Attagene TRANS-FACTORIAL HepG2 Assay for human Thyroid Receptor alpha (THRa1) (AID 2283014; active means hit-call score of the fitted dose curve at least 0.9, where 1 is the maximum)
Sequence of human Thyroid Receptor alpha (THRa1), THRA (gene 7067) (P10827 whole entry, looked up, the tested form may be a part): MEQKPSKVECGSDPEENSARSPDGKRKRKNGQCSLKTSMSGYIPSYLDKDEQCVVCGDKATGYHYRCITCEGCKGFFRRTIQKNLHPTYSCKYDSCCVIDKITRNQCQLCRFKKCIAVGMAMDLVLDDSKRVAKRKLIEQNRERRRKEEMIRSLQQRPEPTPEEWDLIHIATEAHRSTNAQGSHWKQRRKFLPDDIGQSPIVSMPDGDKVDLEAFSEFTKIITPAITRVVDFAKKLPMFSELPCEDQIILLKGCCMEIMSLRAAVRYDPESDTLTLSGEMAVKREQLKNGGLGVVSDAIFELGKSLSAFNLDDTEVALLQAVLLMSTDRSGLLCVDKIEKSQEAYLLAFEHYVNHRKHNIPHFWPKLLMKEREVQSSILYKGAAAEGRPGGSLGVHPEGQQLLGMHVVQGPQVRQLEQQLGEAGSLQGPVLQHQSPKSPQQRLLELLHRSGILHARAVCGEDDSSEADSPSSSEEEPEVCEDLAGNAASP
How it was run: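 HepG2 cells transiently transfected with multiplexed GAL4-UAS reporter units for exogenous chimeric THRa1-Gal4; reporter mRNA measured 24 h after dosing by RT-PCR, 6-FAM labelling, HpaI digestion and capillary electrophoresis. Gain-of-signal fitted versus DMSO baseline.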

[3] = read-out: Interleukin-1 alpha (IL1a), IL1A (gene 3552); assay: BSK_BE3C_IL1a: BioMAP Diversity Plus: BE3C Assay for Interleukin-1 alpha (IL1a) Biomarker Activity (AID 2283016); conditions: primary human bronchial epithelial cells; actives raise or lower the signal
How it was run: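 Human primary bronchial epithelial cells (BE3C system) were dosed with compound and IL-1a measured by ELISA 24 h later. Activity was fitted bidirectionally against DMSO baseline; cytotoxicity was tracked in parallel cultures by SRB total-protein staining.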

[4] = read-out: Monocyte Chemoattractant Protein-1 (MCP1), CCL2 (gene 6347); assay: BSK_3C_MCP1: BioMAP Diversity Plus: 3C Assay for Monocyte Chemoattractant Protein-1 (MCP1) Biomarker Activity (AID 2283017); conditions: primary human endothelial cells (HUVEC); actives raise or lower the signal
How it was run: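 Primary human umbilical vein endothelial cells (3C system) were exposed to test chemical for 24 h, after which MCP-1 was quantified by ELISA. Activity was fitted bidirectionally against DMSO as negative control and baseline.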

[5] = read-out: Monocyte Chemoattractant Protein-1 (MCP1), CCL2 (gene 6347); assay: BSK_4H_MCP1: BioMAP Diversity Plus: 4H Assay for Monocyte Chemoattractant Protein-1 (MCP1) Biomarker Activity (AID 2283018); conditions: primary human endothelial cells (HUVEC); actives raise or lower the signal
How it was run: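 Human umbilical vein endothelial cells (4H system) dosed with chemical; MCP-1 measured by ELISA 24 h after dosing. Bidirectional curve fitting against DMSO negative control as baseline; parallel SRB total-protein staining tracks overt cytotoxicity.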

[6] = read-out: Human Leukocyte Antigen - DR isotype (HLADR), HLA-DRA (gene 3122); assay: BSK_3C_HLADR: BioMAP Diversity Plus: 3C Assay for Human Leukocyte Antigen - DR isotype (HLADR) Biomarker Activity (AID 2283019); conditions: primary human endothelial cells (HUVEC); actives raise or lower the signal;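 on outcome: ELISA of cell-surface HLA-DR on HUVEC 24 h after dosing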
How it was run: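 Primary human umbilical vein endothelial cells (3C system) were dosed with compound and cell-surface HLA-DR was quantified by ELISA at 24 h. Activity was fitted bidirectionally against DMSO as negative control and baseline.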

[7] = read-out: E-selectin (Homo sapiens) (UniProt P16581); assay: BSK_3C_Eselectin: BioMAP Diversity Plus: 3C Assay for Eselectin Biomarker Activity (AID 2283015); conditions: primary human endothelial cells (HUVEC); actives raise or lower the signal;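 on outcome: cell surface E-selectin protein quantified by ELISA 24 h after dosing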
How it was run: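 Primary human umbilical vein endothelial cells (3C system) were dosed with chemical and cell-surface E-selectin measured by ELISA 24 h later. Bidirectional curve fitting used DMSO as negative control and baseline.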

Sequence of E-selectin (Homo sapiens) (P16581 whole entry, looked up): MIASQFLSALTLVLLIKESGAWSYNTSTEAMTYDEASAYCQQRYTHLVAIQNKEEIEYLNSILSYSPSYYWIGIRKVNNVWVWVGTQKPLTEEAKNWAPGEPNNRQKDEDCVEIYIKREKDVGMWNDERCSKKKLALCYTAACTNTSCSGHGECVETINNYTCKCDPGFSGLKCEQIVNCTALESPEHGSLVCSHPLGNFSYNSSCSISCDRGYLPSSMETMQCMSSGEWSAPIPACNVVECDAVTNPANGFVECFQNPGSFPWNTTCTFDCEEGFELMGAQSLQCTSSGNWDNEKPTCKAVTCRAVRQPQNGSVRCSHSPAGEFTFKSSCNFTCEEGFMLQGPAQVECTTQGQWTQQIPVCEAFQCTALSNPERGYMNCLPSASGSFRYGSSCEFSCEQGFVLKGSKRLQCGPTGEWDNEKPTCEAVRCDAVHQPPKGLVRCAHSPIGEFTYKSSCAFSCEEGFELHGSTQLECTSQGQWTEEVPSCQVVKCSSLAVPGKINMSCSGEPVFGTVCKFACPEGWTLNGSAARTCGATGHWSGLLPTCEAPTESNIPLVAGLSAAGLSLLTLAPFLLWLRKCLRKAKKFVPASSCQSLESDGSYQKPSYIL

## Cc1ccc(O)c(-n2nc3ccccc3n2)c1
[1]
  AC50: 20.4 µM (active)
[2]
  outcome: inactive
[3]
  outcome: inactive
[4]
  outcome: inactive
[5]
  outcome: inactive
[6]
  outcome: inactive

## CCOCOCC
[2]
  outcome: inactive

## CCCCC(CC)COC(=O)c1ccc(N(C)C)cc1 (configuration not stated)
[2]
  outcome: inactive

## OCC1CCCO1 (configuration not stated)
[1]
  outcome: inactive

## O=C=Nc1cccc2c(N=C=O)cccc12
[2]
  outcome: inactive
[3]
  outcome: inactive
[4]
  outcome: inactive
[5]
  AC50: 502 nM (active)

## c1ccc(C[P+](c2ccccc2)(c2ccccc2)c2ccccc2)cc1
[2]
  AC50: 18.6 µM (active)

## NC(O)(C(F)(F)F)C(F)(F)F
[2]
  outcome: inactive
[3]
  outcome: inactive
[4]
  outcome: inactive
[5]
  outcome: inactive

## CC(C)CC=C(C=O)c1ccccc1
[1]
  outcome: inactive

## OCCCC(F)(F)C(F)(F)C(F)(F)C(F)(F)C(F)(F)C(F)(F)C(F)(F)C(F)(F)F
[1]
  AC50: 2.86 µM (active)
[2]
  outcome: inactive
[7]
  AC50: 27.4 µM (active) and 50.6 µM (active)
[3]
  AC50: 46.9 µM (active) and 39.5 µM (active)
[4]
  AC50: 20.8 µM (active) and 31.7 µM (active)
[5]
  AC50: 45.5 µM (active) and 46.7 µM (active)
[6]
  AC50: 19.4 µM (active) and 43.2 µM (active)

## CCN(CCO)S(=O)(=O)C(F)(F)C(F)(F)C(F)(F)C(F)(F)C(F)(F)C(F)(F)C(F)(F)C(F)(F)F
[2]
  outcome: inactive
[7]
  outcome: inactive
[3]
  AC50: 45.7 µM (active) and 19.5 µM (active)
[4]
  AC50: 23.1 µM (active) and 9.73 µM (active)
[5]
  outcome: inactive

## CCOC(=O)CCC(C)=O
[1]
  outcome: inactive

## NC(=O)C(F)(F)C(F)(F)C(F)(F)C(F)(F)C(N)=O
[2]
  outcome: inactive
[3]
  outcome: inactive
[4]
  outcome: inactive
[5]
  outcome: inactive
[6]
  outcome: inactive
